What was measured:
[1] = target: 26S proteasome regulatory subunit RPN3 (UniProt P40016); experiment: cross-link between two proteins; cross-linking mass spectrometry
[2] = target: ATP-dependent molecular chaperone HSC82 (UniProt P15108); experiment: cross-link between two proteins; affinity purification or IP with mass spectrometry; cross-linking mass spectrometry
[3] = target: ATP synthase subunit 4, mitochondrial (UniProt P05626); experiment: cross-link between two proteins; cross-linking mass spectrometry
[4] = target: ATP synthase subunit 5, mitochondrial (UniProt P09457); experiment: as above
[5] = target: ATP synthase subunit H, mitochondrial (UniProt Q12349); experiment: as above
[6] = target: ATP synthase subunit d, mitochondrial (UniProt P30902); experiment: as above
[7] = target: 26S proteasome regulatory subunit 4 homolog (UniProt P40327); experiment: as above
[8] = target: 26S proteasome regulatory subunit 7 homolog (UniProt P33299); experiment: as above
[9] = target: 26S proteasome regulatory subunit RPN9 (UniProt Q04062); experiment: as above
[10] = target: 26S proteasome regulatory subunit RPN7 (UniProt Q06103); experiment: as above
[11] = target: ATP synthase subunit f, mitochondrial (UniProt Q06405); experiment: as above
[12] = target: 26S proteasome subunit RPT4 (UniProt P53549); experiment: as above
[13] = target: 26S proteasome regulatory subunit 8 homolog (UniProt Q01939); experiment: as above
[14] = target: 26S proteasome regulatory subunit RPN8 (UniProt Q08723); experiment: as above
[15] = target: 2-isopropylmalate synthase 2, mitochondrial (UniProt Q12166); experiment: as above
[16] = target: ATP-dependent RNA helicase HAS1 (UniProt Q03532); experiment: as above
[17] = target: ATP-dependent RNA helicase DBP10 (UniProt Q12389); experiment: as above
[18] = target: Protein transport protein SSS1 (UniProt P35179); experiment: cross-link between two proteins; affinity purification or IP with mass spectrometry; cross-linking mass spectrometry
[19] = target: ATP synthase subunit gamma, mitochondrial (UniProt P38077); experiment: cross-link between two proteins; cross-linking mass spectrometry
Elongation factor 3A = Elongation factor 3A (UniProt P16521); experiment: cross-link between two proteins; affinity purification or IP with mass spectrometry; cross-linking mass spectrometry
[20] = target: Heat shock protein homolog SSE1 (UniProt P32589); experiment: cross-link between two proteins
[21] = target: Heat shock protein homolog SSE2 (UniProt P32590); experiment: cross-link between two proteins; affinity purification or IP with mass spectrometry; cross-linking mass spectrometry
[22] = target: Large ribosomal subunit protein eL21A (UniProt Q02753); experiment: as above
[23] = target: Large ribosomal subunit protein eL8B (UniProt P29453); experiment: as above
[24] = target: Large ribosomal subunit protein uL24B (UniProt P53221); experiment: as above
[25] = target: Signal transduction protein MDG1 (UniProt P53885); experiment: as above
[26] = target: Small ribosomal subunit protein eS1B (UniProt P23248); experiment: as above
[27] = target: Small ribosomal subunit protein uS10 (UniProt P38701); experiment: as above
[28] = target: Small ribosomal subunit protein uS11B (UniProt P39516); experiment: as above
[29] = target: Ribosome-associated molecular chaperone SSB1 (UniProt P11484); experiment: as above
[30] = target: ATP synthase subunit K, mitochondrial (UniProt P81451); experiment: cross-link between two proteins; cross-linking mass spectrometry
Heat shock protein STI1 = Heat shock protein STI1 (UniProt P15705); experiment: cross-link between two proteins; affinity purification or IP with mass spectrometry; cross-linking mass spectrometry
[31] = target: 26S proteasome regulatory subunit RPN2 (UniProt P32565); experiment: cross-link between two proteins; cross-linking mass spectrometry
[32] = target: Large ribosomal subunit protein eL22A (UniProt P05749); experiment: as above
[33] = target: Large ribosomal subunit protein uL3 (UniProt P14126); experiment: as above
[34] = target: Large ribosomal subunit protein eL13B (UniProt P40212); experiment: as above
[35] = target: Casein kinase II subunit beta (UniProt P43639); experiment: as above
[36] = target: Casein kinase II subunit beta' (UniProt P38930); experiment: as above
[37] = target: Cytochrome b-c1 complex subunit 10, mitochondrial (UniProt P37299); experiment: as above
[38] = target: Cytochrome b-c1 complex subunit 2, mitochondrial (UniProt P07257); experiment: as above
[39] = target: Cytochrome c oxidase subunit 12, mitochondrial (UniProt Q01519); experiment: as above
[40] = target: Cytochrome c oxidase subunit 5A, mitochondrial (UniProt P00424); experiment: as above
[41] = target: Cytochrome c oxidase subunit 6, mitochondrial (UniProt P00427); experiment: as above
[42] = target: DNA-directed RNA polymerase II subunit RPB11 (UniProt P38902); experiment: as above
[43] = target: DNA-directed RNA polymerases I, II, and III subunit RPABC5 (UniProt P22139); experiment: as above
FK506-binding protein 4 = FK506-binding protein 4 (UniProt Q06205); experiment: as above
[44] = target: H/ACA ribonucleoprotein complex subunit NOP10 (UniProt Q6Q547); experiment: cross-link between two proteins
Chain of H/ACA ribonucleoprotein complex subunit NOP10 (Q6Q547 whole entry, one chain of several): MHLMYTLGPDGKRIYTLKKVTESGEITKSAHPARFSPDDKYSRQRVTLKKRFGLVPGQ

Chain of 26S proteasome regulatory subunit RPN3 (P40016 whole entry): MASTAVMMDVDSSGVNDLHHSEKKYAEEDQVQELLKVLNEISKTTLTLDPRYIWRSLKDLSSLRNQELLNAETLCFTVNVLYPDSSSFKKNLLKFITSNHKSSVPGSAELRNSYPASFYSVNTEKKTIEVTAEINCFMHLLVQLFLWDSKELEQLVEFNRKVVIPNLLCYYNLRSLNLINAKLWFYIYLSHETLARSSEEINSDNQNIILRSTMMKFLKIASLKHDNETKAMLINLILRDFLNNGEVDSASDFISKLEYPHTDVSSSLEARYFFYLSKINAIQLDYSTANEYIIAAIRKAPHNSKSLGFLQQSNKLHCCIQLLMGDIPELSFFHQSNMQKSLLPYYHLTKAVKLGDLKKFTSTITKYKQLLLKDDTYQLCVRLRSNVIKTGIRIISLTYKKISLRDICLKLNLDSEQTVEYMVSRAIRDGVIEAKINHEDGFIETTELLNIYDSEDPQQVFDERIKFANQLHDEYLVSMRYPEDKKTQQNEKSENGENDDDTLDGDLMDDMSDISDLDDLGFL
Chain of 26S proteasome regulatory subunit 4 homolog (P40327 whole entry): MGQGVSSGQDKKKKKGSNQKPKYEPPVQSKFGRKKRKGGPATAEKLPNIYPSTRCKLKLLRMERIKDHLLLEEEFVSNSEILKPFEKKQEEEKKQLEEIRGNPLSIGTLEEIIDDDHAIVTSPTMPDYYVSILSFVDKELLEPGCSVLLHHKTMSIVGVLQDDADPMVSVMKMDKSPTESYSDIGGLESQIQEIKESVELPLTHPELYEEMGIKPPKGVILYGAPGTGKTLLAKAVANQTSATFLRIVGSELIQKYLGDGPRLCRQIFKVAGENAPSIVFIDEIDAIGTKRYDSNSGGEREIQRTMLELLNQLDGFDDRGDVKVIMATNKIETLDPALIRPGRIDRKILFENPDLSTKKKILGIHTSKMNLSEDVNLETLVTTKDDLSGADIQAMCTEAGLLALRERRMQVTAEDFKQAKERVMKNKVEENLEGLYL
Chain of Ribosome-associated molecular chaperone SSB1, P11484 (P11484 whole entry): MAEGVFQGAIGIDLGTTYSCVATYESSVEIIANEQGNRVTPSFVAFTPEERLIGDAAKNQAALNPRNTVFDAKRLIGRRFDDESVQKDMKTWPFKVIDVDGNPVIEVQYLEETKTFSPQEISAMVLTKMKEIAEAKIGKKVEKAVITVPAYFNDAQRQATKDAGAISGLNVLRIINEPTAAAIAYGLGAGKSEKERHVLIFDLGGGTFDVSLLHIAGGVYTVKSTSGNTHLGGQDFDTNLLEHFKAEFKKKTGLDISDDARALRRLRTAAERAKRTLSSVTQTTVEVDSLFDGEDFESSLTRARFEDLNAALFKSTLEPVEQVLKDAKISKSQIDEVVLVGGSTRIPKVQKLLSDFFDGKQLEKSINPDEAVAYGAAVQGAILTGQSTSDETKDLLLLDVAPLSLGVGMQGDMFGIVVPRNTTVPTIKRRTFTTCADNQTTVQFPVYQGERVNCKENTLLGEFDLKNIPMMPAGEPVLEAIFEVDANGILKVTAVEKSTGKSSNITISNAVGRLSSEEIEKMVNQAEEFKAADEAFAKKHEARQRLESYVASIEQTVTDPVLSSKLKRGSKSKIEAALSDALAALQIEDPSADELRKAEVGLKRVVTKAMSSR
Chain of Ribosome-associated molecular chaperone SSB1 (P11484 whole entry): as above
Chain of 26S proteasome regulatory subunit 8 homolog (Q01939 whole entry): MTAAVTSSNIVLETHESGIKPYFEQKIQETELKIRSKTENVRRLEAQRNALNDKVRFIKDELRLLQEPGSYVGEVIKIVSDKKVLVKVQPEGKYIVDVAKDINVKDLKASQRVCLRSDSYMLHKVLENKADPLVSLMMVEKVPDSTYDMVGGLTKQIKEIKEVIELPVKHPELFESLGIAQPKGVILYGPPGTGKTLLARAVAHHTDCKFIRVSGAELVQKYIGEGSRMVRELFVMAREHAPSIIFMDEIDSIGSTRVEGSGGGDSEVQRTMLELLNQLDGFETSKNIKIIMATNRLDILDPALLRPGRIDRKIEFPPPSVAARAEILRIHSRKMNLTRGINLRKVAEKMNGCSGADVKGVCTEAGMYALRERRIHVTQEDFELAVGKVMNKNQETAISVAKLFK
Chain of Nucleolar protein 16, P40007 (P40007 whole entry): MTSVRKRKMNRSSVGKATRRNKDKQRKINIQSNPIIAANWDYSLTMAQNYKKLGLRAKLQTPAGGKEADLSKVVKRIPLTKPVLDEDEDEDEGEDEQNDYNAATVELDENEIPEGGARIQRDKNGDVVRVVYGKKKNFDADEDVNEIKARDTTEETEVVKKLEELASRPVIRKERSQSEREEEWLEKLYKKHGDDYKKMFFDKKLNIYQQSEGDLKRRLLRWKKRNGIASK
Chain of 26S proteasome regulatory subunit RPN8 (Q08723 whole entry): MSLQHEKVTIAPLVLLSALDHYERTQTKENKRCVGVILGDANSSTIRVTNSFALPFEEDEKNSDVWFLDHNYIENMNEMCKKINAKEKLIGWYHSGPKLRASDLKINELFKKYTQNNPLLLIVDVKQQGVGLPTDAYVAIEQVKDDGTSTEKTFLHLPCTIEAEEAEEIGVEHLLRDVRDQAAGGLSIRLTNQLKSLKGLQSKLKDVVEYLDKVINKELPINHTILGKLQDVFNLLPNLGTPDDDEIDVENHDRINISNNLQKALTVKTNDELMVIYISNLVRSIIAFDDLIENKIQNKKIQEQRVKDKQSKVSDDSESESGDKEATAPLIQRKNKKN
Chain of ATP-dependent RNA helicase HAS1 (Q03532 whole entry): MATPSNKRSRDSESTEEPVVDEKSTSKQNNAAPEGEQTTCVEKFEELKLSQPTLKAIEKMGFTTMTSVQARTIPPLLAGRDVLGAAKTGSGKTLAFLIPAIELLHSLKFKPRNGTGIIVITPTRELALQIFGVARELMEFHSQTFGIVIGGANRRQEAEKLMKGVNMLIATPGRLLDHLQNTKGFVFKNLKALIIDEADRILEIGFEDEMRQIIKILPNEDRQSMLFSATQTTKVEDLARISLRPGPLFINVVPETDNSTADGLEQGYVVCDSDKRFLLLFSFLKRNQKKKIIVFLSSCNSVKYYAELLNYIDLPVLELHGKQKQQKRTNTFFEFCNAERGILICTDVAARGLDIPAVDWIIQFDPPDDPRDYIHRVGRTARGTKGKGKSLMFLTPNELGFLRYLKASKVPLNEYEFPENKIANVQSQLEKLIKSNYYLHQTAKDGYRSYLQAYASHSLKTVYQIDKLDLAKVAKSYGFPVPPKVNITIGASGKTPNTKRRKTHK
Chain of 26S proteasome subunit RPT4 (P53549 whole entry): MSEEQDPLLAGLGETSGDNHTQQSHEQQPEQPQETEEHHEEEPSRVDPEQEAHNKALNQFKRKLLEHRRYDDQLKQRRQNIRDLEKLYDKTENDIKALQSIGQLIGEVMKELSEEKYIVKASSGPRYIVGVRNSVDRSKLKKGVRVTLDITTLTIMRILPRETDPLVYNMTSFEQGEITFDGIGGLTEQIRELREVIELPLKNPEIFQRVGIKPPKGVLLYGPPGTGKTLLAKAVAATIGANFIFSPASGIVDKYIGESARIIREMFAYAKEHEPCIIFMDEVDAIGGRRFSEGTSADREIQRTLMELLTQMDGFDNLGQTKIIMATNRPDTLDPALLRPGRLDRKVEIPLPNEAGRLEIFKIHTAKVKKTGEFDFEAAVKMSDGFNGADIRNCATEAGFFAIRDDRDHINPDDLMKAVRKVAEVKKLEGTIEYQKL
Chain of DNA-directed RNA polymerases I, II, and III subunit RPABC5 (P22139 whole entry): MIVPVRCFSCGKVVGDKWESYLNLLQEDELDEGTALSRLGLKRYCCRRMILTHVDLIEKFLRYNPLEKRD
Chain of Cytochrome c oxidase subunit 6, mitochondrial (P00427 whole entry): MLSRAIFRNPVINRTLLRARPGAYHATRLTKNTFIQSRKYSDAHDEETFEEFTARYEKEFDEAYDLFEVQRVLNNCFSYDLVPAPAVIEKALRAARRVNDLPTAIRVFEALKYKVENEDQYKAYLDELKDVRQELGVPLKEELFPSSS
Chain of Large ribosomal subunit protein uL3 (P14126 whole entry): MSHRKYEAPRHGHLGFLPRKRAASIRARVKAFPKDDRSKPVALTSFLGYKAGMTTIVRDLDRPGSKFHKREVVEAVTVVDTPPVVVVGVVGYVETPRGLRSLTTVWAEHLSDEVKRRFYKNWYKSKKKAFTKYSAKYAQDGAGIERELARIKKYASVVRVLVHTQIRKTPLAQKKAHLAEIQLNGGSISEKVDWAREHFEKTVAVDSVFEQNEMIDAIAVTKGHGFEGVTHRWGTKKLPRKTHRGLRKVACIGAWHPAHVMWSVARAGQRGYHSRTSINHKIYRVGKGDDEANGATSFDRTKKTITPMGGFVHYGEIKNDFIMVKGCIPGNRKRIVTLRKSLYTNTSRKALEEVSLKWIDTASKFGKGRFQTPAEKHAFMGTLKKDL
Chain of Large ribosomal subunit protein uL24B (P53221 whole entry): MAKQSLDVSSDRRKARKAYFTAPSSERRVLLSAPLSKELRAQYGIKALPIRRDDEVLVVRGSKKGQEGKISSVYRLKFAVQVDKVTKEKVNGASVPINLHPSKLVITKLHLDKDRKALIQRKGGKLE

26S proteasome regulatory subunit RPN12, P32496
listed as a hit [1]: yes

ATP-dependent molecular chaperone HSP82, P02829
listed as a hit [2]: yes

ATP synthase subunit beta, mitochondrial, P00830
listed as a hit [3]: yes

ATP synthase subunit 4, mitochondrial, P05626
listed as a hit [4]: yes
listed as a hit [5]: yes
listed as a hit [6]: yes

26S proteasome regulatory subunit 6A, P33297
listed as a hit [7]: yes
listed as a hit [8]: yes
listed as a hit [9]: yes

26S proteasome complex subunit SEM1, O94742
listed as a hit [10]: yes

ATP synthase subunit d, mitochondrial, P30902
listed as a hit [11]: yes

26S proteasome regulatory subunit 7 homolog, P33299
listed as a hit [7]: yes

26S proteasome regulatory subunit 6B homolog, P33298
listed as a hit [1]: yes
listed as a hit [12]: yes

Ubiquitin C-terminal hydrolase RPN11, P43588
listed as a hit [13]: yes
listed as a hit [14]: yes
listed as a hit [12]: yes

2-isopropylmalate synthase, P06208
listed as a hit [15]: yes

Proteasome-interacting protein CIC1, P38779
listed as a hit [16]: yes

Ribosome biogenesis protein NSA2, P40078
listed as a hit [17]: yes

Protein transport protein SEC61, P32915
listed as a hit [18]: yes

ATP synthase subunit epsilon, mitochondrial, P21306
listed as a hit [19]: yes

Ribosome-associated molecular chaperone SSB1, P11484
listed as a hit (Elongation factor 3A): yes
listed as a hit [20]: yes
listed as a hit [21]: yes
listed as a hit [22]: yes
listed as a hit [23]: yes
listed as a hit [24]: yes
listed as a hit [25]: yes
listed as a hit [26]: yes
listed as a hit [27]: yes
listed as a hit [28]: yes

26S proteasome regulatory subunit RPN2, P32565
listed as a hit [7]: yes
listed as a hit [13]: yes
listed as a hit [1]: yes

Enolase 1, P00924
listed as a hit [29]: yes

ATP synthase subunit e, mitochondrial, P81449
listed as a hit [30]: yes

Large ribosomal subunit protein uL29B, P0CX85
listed as a hit [29]: yes

ATP-dependent molecular chaperone HSC82, P15108
listed as a hit (Heat shock protein STI1): yes

26S proteasome regulatory subunit 4 homolog, P40327
listed as a hit [13]: yes

Heat shock protein SSA2, P10592
listed as a hit [29]: yes

26S proteasome regulatory subunit RPN13, O13563
listed as a hit [31]: yes

Large ribosomal subunit protein eL24A, P04449
listed as a hit [32]: yes
listed as a hit [33]: yes
listed as a hit [29]: yes

26S proteasome regulatory subunit RPN10, P38886
listed as a hit [14]: yes

Heat shock protein STI1, P15705
listed as a hit [1]: yes

Polyadenylate-binding protein, cytoplasmic and nuclear, P04147
listed as a hit [29]: yes

Nucleolar protein 16, P40007
listed as a hit [16]: yes
listed as a hit [34]: yes

Casein kinase II subunit alpha, P15790
listed as a hit [35]: yes

Casein kinase II subunit alpha', P19454
listed as a hit [36]: yes

Cytochrome b-c1 complex subunit 2, mitochondrial, P07257
listed as a hit [37]: yes

Cytochrome b-c1 complex subunit 1, mitochondrial, P07256
listed as a hit [38]: yes

Respiratory supercomplex factor 2, mitochondrial, P53721
listed as a hit [39]: yes

Cytochrome b-c1 complex subunit 6, mitochondrial, P00127
listed as a hit [40]: yes

Cytochrome c oxidase subunit 5A, mitochondrial, P00424
listed as a hit [41]: yes

DNA-directed RNA polymerase II subunit RPB3, P16370
listed as a hit [42]: yes
listed as a hit [43]: yes

DNA-directed RNA polymerase II subunit RPB2, P08518
listed as a hit [43]: yes

25S rRNA (cytosine(2870)-C(5))-methyltransferase, P40991
listed as a hit (FK506-binding protein 4): yes

H/ACA ribonucleoprotein complex subunit CBF5, P33322
listed as a hit [44]: yes

Reference: article PMC11066047
